{"source": "PubChem BioAssay (NCATS)", "note": "Inconclusive results are not listed. Values without a mark were called inactive. The source made the active and inactive calls. Calls follow the shape of the dose curve; as a rule, active = well fitted inhibition curve with a large enough effect in the signal ratio, with a control signal flat (not every such curve was filed as active); inconclusive = small, poorly fitted or top-dose-only effect, or effect the other way, or a change in a side signal; inactive = no such curve, though single readings can be large or run the other way; the % refers to the signal ratio."}
{"molecular_target": "Peroxisome proliferator-activated receptor delta (Homo sapiens) (UniProt Q03181)", "sequence (Q03181 whole entry, looked up)": "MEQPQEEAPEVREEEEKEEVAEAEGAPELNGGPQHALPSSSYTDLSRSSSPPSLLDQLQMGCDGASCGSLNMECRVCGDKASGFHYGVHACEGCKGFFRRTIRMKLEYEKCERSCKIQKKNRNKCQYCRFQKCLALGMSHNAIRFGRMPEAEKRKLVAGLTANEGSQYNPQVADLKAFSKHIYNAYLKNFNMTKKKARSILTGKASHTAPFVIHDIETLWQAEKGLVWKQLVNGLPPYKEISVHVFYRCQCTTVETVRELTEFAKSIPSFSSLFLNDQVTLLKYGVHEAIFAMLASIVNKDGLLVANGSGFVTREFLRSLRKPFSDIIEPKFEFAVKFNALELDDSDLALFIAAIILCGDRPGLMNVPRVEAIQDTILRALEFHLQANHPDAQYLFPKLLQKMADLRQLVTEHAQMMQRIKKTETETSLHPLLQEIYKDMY", "assay": "qHTS assay for small molecule antagonists of peroxisome proliferator-activated receptor delta signaling (AID 588535)", "details": "HEK293T PPARd-UAS-bla, beta-lactamase FRET ratio, 18 h; series mostly up to 76.7 µM; activity change, negative = inhibition: at the top concentration", "text": "NIH Chemical Genomics Center [NCGC] U.S. Environmental Protection Agency [EPA] National Institutes of Environmental Health Sciences [NIEHS] National Toxicology Program [NTP] NCGC Assay Overview The Peroxisome proliferator-activated receptors (PPARs) are lipid-activated transcription factors of the nuclear receptor superfamily with three distinct subtypes namely PPAR alpha, PPAR delta (also called PPAR beta) and PPAR gamma. All these subtypes heterodimerizes with Retinoid X receptor (RXR) and have different physiological functions. […] This role of PPAR delta implicates the potential use of its ligands in the treatment of metabolic disorders.\nNCGC Assay Protocol Summary Using a beta-lactamase reporter-gene under control Peroxisome Proliferator-Activated Receptor delta (PPAR-delta) response element, a cell-based assay [GeneBLAzer (PPAR-delta-UAS-bla assay developed by Invitrogen] was used to measure PPAR-delta ligands signaling. GeneBLAzer PPAR-delta-UAS-bla HEK293T cells were used with assay medium containing 2% charcoal/dextran FBS. The assay was performed in clear bottom black Greiner 1536-well plates. Library compounds were measured for their ability to inhibit the reporter gene activity. Compounds were screened in a titration series in 1536-well format. The fluorescence intensity (405 nm excitation, 460/530 nm emission) was measured using an EnVision plate reader. […] Concentration-response titration points for each compound were fitted to the Hill equation yielding concentrations of half-maximal inhibition (IC50) and maximal response (efficacy) values. qHTS protocol for PPAR-delta beta-lactamase assay in antagonist mode [Step] [Parameter] [Value] [Description] 1. Reagent; 5 uL; 4000 cells/well 2. Incubation; 37 C for 5 hrs 3. Compounds; 23 nL; 0.59 nM to 92 uM 4. […] Incubation; 37 C for 18 hrs 7. Detection reagent; 1 uL of CCF4-dye 8. Incubation; RT for 2 hrs 9. Detection; Fluorescence; Envision plate reader", "units": {"activity change, negative = inhibition": "%"}}
{"smiles": "Brc1ccc(Oc2cc(Br)c(Br)cc2Br)c(Br)c1", "Potency": "inactive"}
{"smiles": "C1CCC2CCCCC2C1", "note": "(stereo not given)", "activity change, negative = inhibition": -17.6}
{"smiles": "OCC(Br)CBr", "note": "(stereo not given)", "activity change, negative = inhibition": 3.99}
{"smiles": "Nc1ccccc1Cl", "activity change, negative = inhibition": -14.6}
{"smiles": "COP(=S)(OC)Oc1ccc([N+](=O)[O-])cc1", "activity change, negative = inhibition": -15.5}
{"smiles": "C=CC(=O)OCC", "activity change, negative = inhibition": -3.91}
{"smiles": "CCS(=O)CCSP(=O)(OC)OC", "note": "(stereo not given)", "activity change, negative = inhibition": 12.2}
{"smiles": "Brc1ccccc1", "activity change, negative = inhibition": 12.1}
{"smiles": "CC(C)(C)OOC(C)(C)C", "activity change, negative = inhibition": -8.61}
{"smiles": "Oc1ccc(Cl)cc1Cl", "activity change, negative = inhibition": 5.06}
{"smiles": "ClC1=C(Cl)C2(Cl)C3C(Cl)C=CC3C1(Cl)C2(Cl)Cl", "note": "(stereo not given)", "activity change, negative = inhibition": -19.2}
{"smiles": "CC(C)N1C(=O)c2ccccc2NS1(=O)=O", "activity change, negative = inhibition": 4.92}
{"smiles": "Clc1nc(Cl)nc(Cl)n1", "Potency": "inactive"}
{"smiles": "CCCCCCCCCc1ccc(O)cc1", "Potency": "inactive"}
{"smiles": "CNC(=O)Oc1ccccc1OC(C)C", "activity change, negative = inhibition": 20.4}
{"smiles": "ClCBr", "activity change, negative = inhibition": -3.43}
{"smiles": "CCCOC(=O)c1ccccc1C(=O)OCCC", "activity change, negative = inhibition": 18.5}
{"smiles": "CC(C)(C)OO", "Potency": "inactive"}
{"smiles": "S=C=Nc1cccc2ccccc12", "activity change, negative = inhibition": -9.85}
{"smiles": "CC(C)(OO)c1ccccc1", "activity change, negative = inhibition": -15.9}
{"smiles": "O=C(Cl)C(Cl)(Cl)Cl", "activity change, negative = inhibition": -15.4}
{"smiles": "CC(COc1ccc(Oc2ccccc2)cc1)Oc1ccccn1", "note": "(stereo not given)", "Potency": "inactive"}
{"smiles": "CC(C)OC(=O)Nc1cccc(Cl)c1", "activity change, negative = inhibition": 7.12}
{"smiles": "OCC1CO1", "note": "(stereo not given)", "Potency": "inactive"}
{"smiles": "Cc1cccc([N+](=O)[O-])c1", "Potency": "inactive"}
{"smiles": "CN=C=S", "activity change, negative = inhibition": -22}
{"smiles": "C=CC1CC=CCC1", "note": "(stereo not given)", "Potency": "inactive"}
{"smiles": "CC(O)CCl", "note": "(stereo not given)", "Potency": "inactive"}
{"smiles": "C=C(C)C(=O)OCC1CO1", "note": "(stereo not given)", "activity change, negative = inhibition": -14.8}
{"smiles": "BrCCBr", "Potency": "inactive"}
{"smiles": "Cc1ccccc1N", "activity change, negative = inhibition": -4.76}
{"smiles": "NC(=S)Nc1ccccc1", "Potency": "inactive"}
{"smiles": "CC(C)(c1ccccc1)c1ccc(O)cc1", "activity change, negative = inhibition": 7.76}
{"smiles": "C=C(Cl)Cl", "activity change, negative = inhibition": -23.2}
{"smiles": "CCC[CH2][Sn]([Cl])([Cl])[Cl]", "Potency": "inactive"}
{"smiles": "CCOP(=S)(OCC)Oc1ccc([N+](=O)[O-])cc1", "Potency": "inactive"}
{"smiles": "COc1nc(NC(C)C)nc(NC(C)C)n1", "activity change, negative = inhibition": 7.17}
{"smiles": "Clc1ccc2ccccc2c1", "activity change, negative = inhibition": -18.9}
{"smiles": "C[N+](C)(C)Cc1ccccc1", "Potency": "inactive"}
{"smiles": "Cc1ccc(O)c(C)c1", "Potency": "inactive"}
